Data published in PubChem BioAssay (NCI).
The panel holds about 83,000 compounds, 20% with a hit somewhere; the sample as a whole holds those more often.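 Growth was measured after 48 h exposure to one concentration of compound in 96-well plates. Values under 10 count as active.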 Activity calls are given as the source filed them.

These molecules were tested on NCI-H23 lung (assay: NCI-60 one-dose screen, 48 h (100 = growth as untreated, 0 = no growth, -100 = all killed)). Settings: 10 µM unless noted.
Method: Growth inhibition of the NCI-H23 human Non-Small Cell Lung tumor cell line is measured as a screen for anti-cancer activity. Cells are grown in 96 well plates and exposed to the test compound for 48 hours. Compounds are tested at a single concentration, which is 10^-5 M for most compounds. The reported endpoint is percent growth (GI% or GIPRCNT), where numbers from 0 - 100% represent growth inhibition, and numbers from -100% - 0 represent cell death. For example, a value of 40 represents 60% growth inhibition. A value of 0 means no net growth occurred over the course of the experiment. A value of -40 indicates 40% of cells at the beginning of the experiment died by the end of the experiment. A value of -100 means all cells are dead at the end of the experiment.
NCI-60 Human Tumor Cell Lines Screen was performed using the standard one-dose NCI protocol, which is described in more detail at https://dtp.cancer.gov/discovery_development/nci-60/default.htm.
Compounds with GIPRCNT values below 10 were considered active. Activity score was based on GIPRCNT using the following formula: […]
Score is 0 for GIPRCNT values of 100 or above, 50 for GIPRCNT values of 0, and 100 for GIPRCNT values of -100.

| Compound | growth |
| --- | --- |
| NS(=O)(=O)c1ccc(Nc2nc(N/N=C/c3ccc(Cl)cc3)nc(Nc3ccccc3)n2)cc1 | 87.1% (inactive) |
| COc1ccc2c(c1)c(CC(=O)[Se]CC#N)c(C)n2C(=O)c1ccc(Cl)cc1 | -11.3% (active) |
| Cc1ccc(-c2cc3nc(C(Cl)Cl)nc(-c4ccco4)n3n2)cc1 | 59.8% (inactive) |
| C[C@@H]1C[C@H]2C(=O)O[C@@H](C)C(NC(=O)[C@H](Cc3cc(F)cc(F)c3)NC(=O)Nc3ccc(Cl)cc3F)C(=O)N3CCC[C@H]3C(=O)N3CCCC[C@H]3C(=O)N[C@@H](CO)C(=O)N2C1 (stereo not given in full) | 37.9% (inactive) |
| Cn1cc(CNc2nc3ccc(OC/C(=C/F)CN)cc3o2)ccc1=O | 107% (inactive) |
| COc1cc(OC)c(/C=C/S(=O)(=O)Cc2ccc(OC)c(NC(=O)CCC(=O)NO)c2)c(OC)c1 | 16.6% (inactive) |
| COc1c(N2CC3CCCNC3C2)c(F)cc2c(=O)c(C(=O)N/N=C/c3ccc4c(c3)OCO4)cn(C3CC3)c12 (stereo not given) | 81.8% (inactive) |
| CC(C)(C)c1ccc(C(=O)Nc2sc3c(c2C(N)=O)CC/C(=N\O)C3)cc1 | 7.05% (active) |
| Cc1noc(C)c1CSc1nc2ccccc2n1-c1ccccc1 | 90.9% (inactive) |
| NC(N)=Nc1ccc(Oc2cccc(Nc3ccc(Cl)c(C(F)(F)F)c3)c2)cn1 | -65.6% (active) |
| O=S(=O)(Nc1ccc2c(c1)OCO2)c1ccc(-c2cnc(C3CC3)o2)cc1 | 42% (inactive) |
| Cc1cc(C)c(N2C(=O)CC(Nc3ccc(Cl)cc3Cl)C2=O)c(C)c1 (stereo not given) | 104% (inactive) |
| CNC(=O)c1cc(-c2ccc(NC(=S)Nc3cc(C(F)(F)F)cc(C(F)(F)F)c3)cc2)nc2cccnc12 | 93.7% (inactive) |
| O=C1/C(=C/C=C/c2ccco2)SC(=S)N1C1CCCCC1 | 91.3% (inactive) |
| C#CCOc1ccc(/C=N\Nc2nc(-c3ccc(C)cc3)cs2)cc1OC | 87.2% (inactive) |
| CC(=O)c1cc(C(=O)c2ccc(Br)cc2)n2cc(C)cc(C)c12 | 102% (inactive) |
| NC(N)=Nc1ccc(Oc2cccc(NC(N)=Nc3ccc(Cl)c(C(F)(F)F)c3)c2)cc1 | 60.2% (inactive) |
| CC(C)C[C@@H]1N[C@@]2(C(=O)Nc3ccccc32)[C@@H](c2ccc(F)cc2)[C@@H]1C(=O)c1ccc(O)cc1 | 91.6% (inactive) |
| Cc1ccc(S(=O)(=O)N(CC[C@@H]2C[C@H]2c2cc3ccccc3o2)S(=O)(=O)c2ccc(C)cc2)cc1 | 90.8% (inactive) |
| COc1ccc(NC(=O)CSc2nnc(-c3ccc4nc(-c5ccc(OC)c(OC)c5)[nH]c4c3)o2)cc1OC | 80.6% (inactive) |

| Compound | growth |
| --- | --- |
| C=CCn1c(-c2nc3ccc(C(=C(C#N)C#N)c4ccccc4)cc3[nH]2)cc2cc(Br)ccc21 | 46.9% (inactive) |
| COc1cc2nc(Cl)nc(Nc3cccc(C4=Nc5c(N)nc(N)nc5NC(c5ccc(F)cc5)C4)c3)c2cc1OC (stereo not given) | 75.9% (inactive) |
| NC(N)=Nc1ccc(Oc2cccc(NC(N)=Nc3ccc(I)cc3F)c2)cc1 | 77.4% (inactive) |
| NC(N)=Nc1ccc(Oc2cccc(NC(N)=Nc3ccc(Br)c(C(F)(F)F)c3)c2)cc1 | 54.4% (inactive) |
| CS(=O)(=O)c1ccc(-c2nn(-c3ccccc3)cc2/C=N/NC(=O)c2nc(N)n[nH]2)cc1 | 96.3% (inactive) |
| Nc1nc(-c2cccc([N+](=O)[O-])c2)c(N=Nc2ccccc2)s1 | 70.2% (inactive) |
| O=C1CCCc2nc(Nc3ccc(S(=O)(=O)Nc4ccc([N+](=O)[O-])cc4)cc3)ncc21 | 102% (inactive) |
| COc1ccc(COc2ccc(/C=C3\C(=O)Nc4ccccc43)cc2OC)cc1 | 103% (inactive) |
| CCO/C=N/C1=C(C#N)C(c2ccc(Cl)cc2)c2sc3c(CC)cccc3c2O1 (stereo not given) | 22% (inactive) |
| CCOC(=O)C1=NNC(c2ccc(Cl)cc2)C1C(=O)N1C(=S)NC(=O)C1CC(C)C (stereo not given) | 99.3% (inactive) |
| CCn1c(SCC(=O)Nc2cccc(C(=O)/C=C/c3ccccc3Cl)c2)nc2ccccc2c1=O | 69.5% (inactive) |
| CC(=O)Nc1cccc(Nc2nc(N[C@H](C)c3ccccc3)c3ccccc3n2)c1 | 52.3% (inactive) |
| CCc1nn2c(C)cc(C)nc2c1Cc1ccc(/C=C/CN2CCN(CCOCCOCCN3CCN(C/C=C/c4ccc(Cc5c(CC)nn6c(C)cc(C)nc56)cc4)CC3)CC2)cc1 | 26.2% (inactive) |
| O=C1/C(=C/C=C/c2ccco2)SC(=S)N1c1ccccc1 | 70.7% (inactive) |
| O=C(CCC(=O)N1CCOCC1)OCCCCCCSc1ccc([N+](=O)[O-])c2nonc12 | -60.7% (active) |
| NC(N)=Nc1ccc(Oc2cccc(Nc3ccc(Cl)c(C(F)(F)F)c3)c2)cc1 | 47.4% (inactive) |
| C=C(C)[C@@H]1CC[C@]2(C(=O)NCCCCCN(CCC#N)CCC#N)CC[C@]3(C)[C@H](CC[C@@H]4[C@@]5(C)CCC(=O)C(C)(C)[C@@H]5CC[C@]43C)[C@@H]12 | 95.3% (inactive) |
| CC(C)(C)CC(C)(C)n1nnnc1C(Nc1nccs1)c1cc2cccc3ccc4cccc1c4c32 (stereo not given) | 102% (inactive) |
| COc1ccc(C(=O)Nc2ncc(Cc3ccccc3Cl)s2)cc1 | 17.9% (inactive) |
| N#Cc1cnc2ccc(-c3cnc4[nH]ncc4c3)cc2c1N1CCc2cc(F)c(Cl)cc21 | 7.08% (active) |
